Eight compounds from PubChem BioAssay (NCATS) can be followed below.

“And” between values parts separate entries of the source, which are not always exact repeats. Equal entries are not always repeated. A number with no mark means an inactive call. Records with an inconclusive call do not appear. The list shows a part of the results. The source made the active and inactive calls. Unless noted, the call rests on the fitted dose curve; in most records, active means well fitted curve in either direction with a large enough effect (not every such curve was filed as active); inconclusive means small, poorly fitted or top-dose-only effect, or another doubt; inactive means flat fitted curve, though single readings scatter.

Assay [1] has as its target Lysosomal acid glucosylceramidase (Homo sapiens) (UniProt P04062). Description: Glucocerebrosidase-p2 (AID 348; in the data active means potency below about 10 µM; further: potency means the concentration at half of the fitted maximal effect). The note with it: purified GBA, blue fluorogenic substrate, 40 min. In a few lines:
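Compounds titrated from 0.6 nM upwards against 0.2 nM enzyme in pH 5.9 citric acid/KH2PO4, taurocholate, tween-20; blue fluorogenic substrate 80 uM, 40 min room temperature, stopped and read Ex 365/Em 440 for AC50.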

Assay [2] can be described thus: AP1 Signaling Pathway (AID 357).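 Further: ME-180 reporter cells stimulated with EGF at its EC50 level; on the % scale 0 is the no-effect control and ±100 the full control effect.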 Conditions: ME-180 AP-1-bla reporter, EGF-induced, beta-lactamase ratio, 5 h. In a few lines: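 First, ME-180 AP-1-bla cells were cultured overnight at 37 °C in low-serum Opti-MEM. Next, titrated compounds with EC50 EGF were incubated 5 hours. Finally, CCF4 was added for 2.5 hours and the 460/530 nm ratio recorded.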
For assay [3], the target named is Cytochrome P450 1A2 (Homo sapiens) (UniProt P05177). Description: p450-cyp1a2 (AID 410; calls by dose curve; further: potency means the concentration at half of the fitted maximal effect;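 on activity change, negative = inhibition: -100% = full effect of reference inhibitor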). Conditions: recombinant CYP1A2, luciferin-ME demethylation, luminescence; series mostly up to 11.4 µM. In a few lines:
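Human CYP1A2 (20nM) demethylated Luciferin-ME at its Km (100uM) in 100mM KPO4. After 10 min compound preincubation, NADPH regeneration ran the reaction 60 min at room temperature. Luciferin was read by luminescence, normalized to 57 uM furafylline.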

Assay [4] in a line: NFAT Signaling Pathway (AID 444).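 Further: carbachol stimulus at about its EC50 of 1 µM final; on the % scale 0 is the no-effect control and ±100 the full control effect.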 The note with it: Jurkat NFAT-bla M1, carbachol, beta-lactamase ratio, 5 h; at 7.69 µM (top of the series) unless noted. In a few lines: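 Read-out: CCF4 FRET ratio (460 nm/530 nm) after 1 h RT dye loading, used for %activity and AC50 from titration series. Cells: Jurkat NFAT-β-lactamase/M1 line, treated with compound plus 1 uM carbachol for 5 h, 37 °C.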

Assay [5] is described as follows: Stat Signaling Pathway (AID 446).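 Further: ME-180 cervical cancer cells given 40 pM IL-6 alongside compound; SIE-controlled beta-lactamase reporter measured as 460/530 nm FRET emission ratio; on the % scale 0 is the no-effect control and ±100 the full control effect.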 The note with it: ME-180 (cervical carcinoma) SIE beta-lactamase reporter, IL-6 stimulated, 5 h. In a few lines:
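IL-6/STAT signaling read in ME-180 cells via an SIE beta-lactamase reporter. Stimulus was 40 pM IL-6 (its AC50) for 5 hrs, so both activation and inhibition register.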

Assay [6] addresses Glucocorticoid receptor (Homo sapiens) (UniProt P04150). Description: GR-GFP Redistribution (AID 450;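 active means compounds whose dose series gives a full or clear partial fitted curve of increased nuclear translocation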; further: potency means the concentration at half of the fitted maximal effect). Conditions: U2OS GR-GFP nuclear translocation, laser cytometry, 2 h.
Assay [7] shares this target. Description: GR-EFC Redistribution (AID 451; calls by dose curve; further: potency means the concentration at half of the fitted maximal effect). Conditions: CHO-K1 GR-EFC translocation, beta-gal luminescence, 2 h. In a few lines:
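Translocation of GR-ED fusion to nuclear EA restores b-gal, read by luminescence after 1 h room-temperature detection. Engineered CHO-K1 biosensor cells, 1,000/well, exposed 2 h at 37 C to titrations up to 46 uM final.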

The target of assay [8] is Mitogen-activated protein kinase 10 (Mus musculus) (UniProt Q61831). Description: JNK3 AlphaScreen Assay (AID 530).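 Further: kinase came from lysate of stimulated human HepG2 cells; signal reports phosphorylation of biotinylated GST-cJun 1-79 at Ser73 with 10 µM ATP; on the % scale 0 is the no-effect control and ±100 the full control effect.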 Conditions: JNK3 lysate, c-Jun phosphorylation; series mostly up to 11.4 µM. In a few lines: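 Room-temperature AlphaScreen kinase assay; pre-activated HepG2 lysate as JNK3 source, biotin-GST-cJun(1-79) substrate, 10 uM ATP, compound 15 min preincubation.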
Background: In Alpha technology, singlet oxygen from a donor bead excites a nearby acceptor bead.

Assay [9] addresses 3',5'-cyclic-AMP phosphodiesterase 4B (Homo sapiens) (UniProt Q07343). Description: qHTS Assay for Inhibitors of PDE-IV (AID 607; active means well fitted activation curve with a large enough effect in the main read-out, with a control signal flat, not every such curve was filed as active; further: % of control where 0% means no effect). Conditions: HEK293 ACTOne CNG channel cells, membrane potential fluorescence; series mostly up to 22.9 µM. In a few lines:
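Live HEK293 cells with a modified cyclic nucleotide-gated (CNG) channel report intracellular cAMP via membrane-potential dye fluorescence (ex 535/em 590 nm). Endogenous PDE-IV was targeted. Compounds were tested at up to 22.9 uM final; RO 20-1724 100 uM served as control.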
For orientation: Quantitative high-throughput screening tests each substance at several concentrations.

In assay [10] the target is Cytochrome P450 3A4 (Homo sapiens) (UniProt P08684). Description: qHTS Assay for Inhibitors and Substrates of Cytochrome P450 3A4 (AID 884; active means well fitted curve in the direction sought with a large enough effect; an effect the other way counts as inactive or inconclusive; further: nearly all actives have a fitted effect of over 50% in size; further: potency means the concentration at half of the fitted maximal effect). Conditions: recombinant CYP3A4, Luciferin-PPXE luminescence; series mostly up to 57.1 µM. In a few lines: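 20 nM human CYP3A4 with 25 uM Luciferin-PPXE (at KM) in 200 mM KPO4, preincubated 10 min with compound; NADPH regeneration started a 60 min RT reaction. Luciferin detected by luminescence, normalized to 57 uM ketoconazole as full inhibition.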
Sequence of Cytochrome P450 3A4 (Homo sapiens) (P08684 whole entry, looked up): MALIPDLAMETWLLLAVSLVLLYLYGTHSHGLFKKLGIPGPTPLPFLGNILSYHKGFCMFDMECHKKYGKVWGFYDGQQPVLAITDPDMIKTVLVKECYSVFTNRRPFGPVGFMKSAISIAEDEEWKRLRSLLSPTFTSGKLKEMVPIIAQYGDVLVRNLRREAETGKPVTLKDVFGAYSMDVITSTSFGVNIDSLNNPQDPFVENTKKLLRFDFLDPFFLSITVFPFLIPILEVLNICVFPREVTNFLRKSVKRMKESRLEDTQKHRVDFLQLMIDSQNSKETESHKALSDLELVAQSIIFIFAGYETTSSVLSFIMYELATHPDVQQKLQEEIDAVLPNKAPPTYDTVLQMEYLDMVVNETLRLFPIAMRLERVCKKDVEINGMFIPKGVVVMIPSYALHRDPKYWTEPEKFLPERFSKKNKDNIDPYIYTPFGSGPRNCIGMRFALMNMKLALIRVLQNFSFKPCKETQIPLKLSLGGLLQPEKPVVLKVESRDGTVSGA

Assay [11] shares this target. Description: qHTS Assay for Activators of Cytochrome P450 3A4 (AID 885; active means well fitted curve in the direction sought with a large enough effect; an effect the other way counts as inactive or inconclusive; further: nearly all actives have a fitted effect of over 65% in size). Conditions: recombinant CYP3A4, Luciferin-PPXE luminescence, 60 min; series mostly up to 11.4 µM. In a few lines: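 Quantitative HTS format: compounds preincubated with 20nM human CYP3A4 and Luciferin-PPXE substrate at KM, reaction started by NADPH regeneration, stopped after 60 min, luciferase luminescence read 20 min later.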

The nature of assay [12]: Confirmation and Secondary Assay for Modulators of Hemoglobin Beta Chain Splicing at IVS2 654 locus (AID 910; active means well fitted curve in the direction sought with a large enough effect; an effect the other way counts as inactive or inconclusive;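 further: HeLa cells stably carrying EGFP split by mutant beta-globin IVS2-654 intron; per-well total GFP intensity by laser scanning cytometry after 2-day treatment; % of control where 0% means no effect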). The note with it: HeLa EGFP-654 splicing reporter, GFP fluorescence, 48 h; series mostly up to 38.3 µM. In a few lines:
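Readout: per-well total peak green fluorescence (488 nm ex, 500–520 nm em) from objects 5–250 µm, reflecting correct splicing of an EGFP-654 reporter. Compounds were applied for 2 days at 37 °C to overnight-plated HeLa EGFP-654 cells; controls were DMSO and 500 nM IVS2-654 PNA.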

The nature of assay [13]: Confirmation and Secondary Assay for Modulators of Hemoglobin Beta Chain Splicing at IVS2 705 locus (AID 930; active means well fitted curve in the direction sought with a large enough effect; an effect the other way counts as inactive or inconclusive;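 further: HeLa cells stably expressing the EGFP-705 splicing reporter; GFP fluorescence per well restored by corrected splicing of the IVS2-705 intron in EGFP; % of control where 0% means no effect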). The note with it: HeLa EGFP-705 splicing reporter, GFP fluorescence, 48 h; series mostly up to 38.3 µM. In a few lines:
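First, HeLa EGFP-705 cells are seeded at 500/well in Optimem with 2% FCS and left overnight. Next, compound or DMSO is added for 2 days. Finally wells are laser-scanned and total peak GFP intensity scored.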

In assay [14] the target is Ubiquitin carboxyl-terminal hydrolase 1 (Homo sapiens) (UniProt O94782). Description: Inhibitors of USP1/UAF1: Pilot qHTS (AID 504865; active means well fitted curve in the direction sought with a large enough effect; an effect the other way counts as inactive or inconclusive;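 further: rhodamine fluorescence freed from ubiquitin-rhodamine substrate followed over time; top concentration of the series differs between compounds; on the % scale 0 is the no-effect control and ±100 the full control effect; nearly all actives have a fitted effect of over 35% in size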). Conditions: purified USP1/UAF1, Ub-rhodamine cleavage fluorescence; series mostly up to 114 µM. In a few lines: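 Enzyme-free wells gave the negative control, while test wells held 1nM USP1/UAF1 preincubated with compound for 15 min at room temperature. Ub-Rho at 150nM final started the reaction, and fluorescence at 480/540 nm was recorded kinetically.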
Sequence of Ubiquitin carboxyl-terminal hydrolase 1 (Homo sapiens) (O94782 whole entry, looked up): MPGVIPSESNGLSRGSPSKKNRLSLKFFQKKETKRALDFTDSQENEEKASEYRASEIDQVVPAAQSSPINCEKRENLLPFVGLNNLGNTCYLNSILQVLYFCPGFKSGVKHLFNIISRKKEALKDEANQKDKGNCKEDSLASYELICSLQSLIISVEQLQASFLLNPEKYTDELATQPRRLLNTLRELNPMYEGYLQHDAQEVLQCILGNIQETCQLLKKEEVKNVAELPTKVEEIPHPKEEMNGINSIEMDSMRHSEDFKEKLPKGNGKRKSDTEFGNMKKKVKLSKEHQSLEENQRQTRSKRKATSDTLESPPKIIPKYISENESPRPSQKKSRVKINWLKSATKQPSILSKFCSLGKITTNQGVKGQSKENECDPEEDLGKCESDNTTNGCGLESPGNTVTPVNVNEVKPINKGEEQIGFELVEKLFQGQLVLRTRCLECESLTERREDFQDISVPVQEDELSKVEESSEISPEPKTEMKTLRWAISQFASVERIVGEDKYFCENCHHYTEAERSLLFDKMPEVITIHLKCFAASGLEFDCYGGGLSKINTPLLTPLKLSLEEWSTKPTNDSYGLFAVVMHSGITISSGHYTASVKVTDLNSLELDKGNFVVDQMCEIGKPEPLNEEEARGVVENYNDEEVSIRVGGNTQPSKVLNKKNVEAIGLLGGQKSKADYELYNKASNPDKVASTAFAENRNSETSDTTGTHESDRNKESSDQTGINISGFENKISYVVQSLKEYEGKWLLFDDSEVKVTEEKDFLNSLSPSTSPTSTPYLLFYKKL

Assay [15] in a line: qHTS Assay for Inhibitors of Fructose-1,6-bisphosphate Aldolase from Giardia Lamblia: Coupling assay counterscreen confirmation (AID 2795; active means well fitted curve in the direction sought with a large enough effect; an effect the other way counts as inactive or inconclusive; further: on the % scale 0 is the no-effect control and ±100 the full control effect; nearly all actives have a fitted effect of over 55% in size). Conditions: GAPDH coupling enzyme counterscreen, biochemical; series mostly up to 57.5 µM. In a few lines: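 Readings at 525 nm excitation and 598 nm emission follow a two-step room-temperature protocol: 10 min of compound (up to 57.5 uM final) with coupling enzyme reagent, then 20 min with substrate and AmpLite Red detection reagent.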

Where [16] appears, read: at 7.69 µM (top of the series) unless noted.

Sequence of Lysosomal acid glucosylceramidase (Homo sapiens) (P04062 whole entry, looked up): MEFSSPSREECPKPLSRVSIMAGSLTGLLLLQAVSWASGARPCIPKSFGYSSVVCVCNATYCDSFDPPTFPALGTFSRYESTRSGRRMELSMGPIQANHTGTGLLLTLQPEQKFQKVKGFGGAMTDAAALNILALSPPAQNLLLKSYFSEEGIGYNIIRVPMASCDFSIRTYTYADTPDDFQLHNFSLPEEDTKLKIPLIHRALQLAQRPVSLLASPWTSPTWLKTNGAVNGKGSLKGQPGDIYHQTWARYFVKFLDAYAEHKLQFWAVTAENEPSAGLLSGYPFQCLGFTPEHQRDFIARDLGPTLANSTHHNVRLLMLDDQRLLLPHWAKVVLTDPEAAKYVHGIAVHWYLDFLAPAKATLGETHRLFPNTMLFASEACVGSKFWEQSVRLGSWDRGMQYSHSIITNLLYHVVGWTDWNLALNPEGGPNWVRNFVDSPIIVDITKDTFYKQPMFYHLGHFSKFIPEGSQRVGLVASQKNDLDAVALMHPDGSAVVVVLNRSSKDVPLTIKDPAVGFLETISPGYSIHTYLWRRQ
Sequence of Glucocorticoid receptor (Homo sapiens) (P04150 whole entry, looked up): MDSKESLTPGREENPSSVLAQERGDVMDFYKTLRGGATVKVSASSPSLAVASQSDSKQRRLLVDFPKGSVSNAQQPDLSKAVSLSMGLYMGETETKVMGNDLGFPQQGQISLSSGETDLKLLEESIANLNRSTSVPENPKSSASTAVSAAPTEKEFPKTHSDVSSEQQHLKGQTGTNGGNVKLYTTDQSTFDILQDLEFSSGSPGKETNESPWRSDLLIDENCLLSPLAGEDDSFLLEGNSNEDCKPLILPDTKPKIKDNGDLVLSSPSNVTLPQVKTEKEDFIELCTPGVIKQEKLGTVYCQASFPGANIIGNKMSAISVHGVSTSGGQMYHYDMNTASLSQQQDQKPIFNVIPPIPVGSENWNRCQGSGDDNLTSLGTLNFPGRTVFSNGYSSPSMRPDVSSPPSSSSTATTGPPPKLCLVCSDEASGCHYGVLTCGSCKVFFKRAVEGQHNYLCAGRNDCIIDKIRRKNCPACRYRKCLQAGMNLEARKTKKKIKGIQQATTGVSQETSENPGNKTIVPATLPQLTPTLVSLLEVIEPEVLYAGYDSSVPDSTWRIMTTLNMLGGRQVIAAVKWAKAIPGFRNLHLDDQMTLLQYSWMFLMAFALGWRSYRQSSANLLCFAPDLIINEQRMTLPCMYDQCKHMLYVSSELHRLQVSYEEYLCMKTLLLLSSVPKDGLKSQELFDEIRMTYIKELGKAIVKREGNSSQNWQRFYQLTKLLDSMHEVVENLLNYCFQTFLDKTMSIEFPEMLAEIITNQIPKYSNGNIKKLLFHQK
Sequence of Cytochrome P450 1A2 (Homo sapiens) (P05177 whole entry, looked up): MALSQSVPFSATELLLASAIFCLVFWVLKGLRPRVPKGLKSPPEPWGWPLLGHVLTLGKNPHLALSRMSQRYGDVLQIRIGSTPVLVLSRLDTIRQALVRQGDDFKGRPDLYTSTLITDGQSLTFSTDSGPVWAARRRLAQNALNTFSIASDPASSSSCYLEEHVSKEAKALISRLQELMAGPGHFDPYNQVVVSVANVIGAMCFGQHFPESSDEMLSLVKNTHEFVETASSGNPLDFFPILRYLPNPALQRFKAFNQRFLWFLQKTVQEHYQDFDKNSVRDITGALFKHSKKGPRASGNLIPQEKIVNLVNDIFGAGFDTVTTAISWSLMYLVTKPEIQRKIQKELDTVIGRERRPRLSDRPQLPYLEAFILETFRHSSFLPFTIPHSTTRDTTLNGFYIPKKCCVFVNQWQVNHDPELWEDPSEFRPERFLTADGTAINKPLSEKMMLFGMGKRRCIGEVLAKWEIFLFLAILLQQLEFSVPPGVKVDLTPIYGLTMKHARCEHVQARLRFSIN
Sequence of 3',5'-cyclic-AMP phosphodiesterase 4B (Homo sapiens) (Q07343 whole entry, looked up): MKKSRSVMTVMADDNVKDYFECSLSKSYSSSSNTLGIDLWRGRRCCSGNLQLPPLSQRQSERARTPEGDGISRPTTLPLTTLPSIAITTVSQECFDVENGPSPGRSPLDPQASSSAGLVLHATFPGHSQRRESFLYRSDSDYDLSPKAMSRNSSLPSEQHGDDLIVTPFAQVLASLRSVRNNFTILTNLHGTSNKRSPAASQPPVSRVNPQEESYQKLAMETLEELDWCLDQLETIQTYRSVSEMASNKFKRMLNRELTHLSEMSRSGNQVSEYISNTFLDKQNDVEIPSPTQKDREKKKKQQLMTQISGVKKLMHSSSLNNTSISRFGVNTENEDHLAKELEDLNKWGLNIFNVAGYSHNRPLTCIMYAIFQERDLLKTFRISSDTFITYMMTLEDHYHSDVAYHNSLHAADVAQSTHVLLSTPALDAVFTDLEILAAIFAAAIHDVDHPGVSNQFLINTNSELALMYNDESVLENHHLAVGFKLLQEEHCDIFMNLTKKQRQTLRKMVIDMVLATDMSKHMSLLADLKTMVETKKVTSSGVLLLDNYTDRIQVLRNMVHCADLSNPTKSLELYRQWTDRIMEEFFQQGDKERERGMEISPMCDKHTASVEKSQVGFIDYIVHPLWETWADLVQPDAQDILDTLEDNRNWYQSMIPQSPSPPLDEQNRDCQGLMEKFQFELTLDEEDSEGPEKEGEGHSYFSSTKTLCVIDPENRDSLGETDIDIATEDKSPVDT

As to `CNc1ncncc1-c1ccc(C(=O)N(C)C)cc1`, the Potency is over 11.4 µM in assay [1]; 15.8 µM (active) in assay [3]; over 46 µM in assay [6]; over 46 µM in assay [7]; 5.01 µM (active) in assay [10]. In addition, the activity change, negative = inhibition in assay [2] (setting [16]) was -7.23%; in assay [4] it was 7.99%. Besides, in assay [5] (setting [16]), the activity, negative = inhibition is 8.34%. Moreover, the Potency result in [8], in assay [9], in assay [11] and in assay [14] was “inactive” in each case. The compound was classed as inactive in assay [12] and in assay [13].
`O=C(O)c1cc(N=Nc2ccc([N+](=O)[O-])cc2)ccc1O`: the Potency is over 11.4 µM in assay [1], over 46 µM in assay [6] and over 9.22 µM in assay [7]. The values for the activity change, negative = inhibition in assay [2] (setting [16]), in assay [3] and in [4] were -28%, -15.3% [at 2.29 µM] and 28.6%, respectively. Besides, the activity, negative = inhibition in assay [5] (setting [16]) was -2.69%. Also, the Potency entry in assay [8], in assay [9] and in [10] was “inactive” in each case.
In the case of `CC(C)(C)OC(=O)[C@H]([C@@H]1N[C@@H](C(=O)O)C(C)(C)S1)N1C(=O)c2ccccc2C1=O`, the Potency in [1] is over 11.4 µM; in assay [6] it was over 46 µM; in assay [7], over 9.22 µM. The activity change, negative = inhibition in assay [2] (setting [16]) is -0.34%; in assay [3], -1.4% [at 2.29 µM]; in [4] it was -5.29%. For the same compound, the activity, negative = inhibition in assay [5] (setting [16]) was 3.62%. For the same compound, the Potency entry in assay [8] is “inactive”.
Turning to `CC(=O)NC1CCN(CC(=O)Nc2nccs2)CC1`, the result in assay [15] was inactive.
In the case of `O=C(O)[C@@H]1[C@@H](C(=O)Nc2ncccn2)[C@@H]2C=C[C@@H]1O2`, the figures for the Potency in [1], in assay [6] and in assay [7] were over 11.4 µM, over 46 µM and over 9.22 µM, respectively. Further, the activity change, negative = inhibition in assay [2] (setting [16]) is -0.979%; in assay [3] it was -13.2% [at 2.29 µM]; in assay [4] it was 0.85%. Also, the activity, negative = inhibition in assay [5] (setting [16]) is 9.29%. For the same compound, the Potency result in assay [8] is “inactive”.
Consider `CCN(CCO)C[C@H]1CCC[C@H]2CCCC[C@@H]21`, for which the Potency in assay [1] was over 11.4 µM; in [3], 5.01 µM (active); in [6], over 46 µM; in assay [7] it was over 9.22 µM. In addition, the activity change, negative = inhibition in [2] (setting [16]) was 16.9%; in assay [4], 0.328%. Besides, in assay [5] (setting [16]), the activity, negative = inhibition was 4.97%. Besides, the Potency entry in [8] was “inactive”.
On to `CN(C)Cc1ccccc1-c1ccc2ncnc(NC3CCNCC3)c2c1`, for which the Potency in assay [1] was over 11.4 µM; in assay [6], over 46 µM; in [7] it was over 46 µM. Besides, the results for the activity change, negative = inhibition in [2] (setting [16]) and in [4] were 20.2% and -12.2%, respectively. For the same compound, the Potency result in assay [3], in assay [8], in assay [9] and in assay [14] was “inactive” in each case. Further, in assay [5] (setting [16]), the activity, negative = inhibition is -2.13%. Moreover, the result in assay [12] and in assay [13] was inactive.
Regarding `COc1ccc2cc1Oc1ccc(cc1)C[C@H]1c3cc(c(OC)cc3CCN1C)Oc1c(OC)c(OC)cc3c1[C@@H](C2)N(C)CC3`, the Potency in assay [1] is over 11.4 µM; in [6], > 20.6 µM and > 46 µM; in assay [7], > 20.6 µM and > 46 µM and > 9.22 µM. Also, the activity change, negative = inhibition is -3.56% in [2] (at 7.69 µM (top of the series)) and -5.15% in [2] (at 17.2 µM (top of the series)). For the same compound, the Potency result in [3], in assay [8], in [9], in assay [10] and in assay [14] was “inactive” throughout. Further, the activity, negative = inhibition in assay [5] (at 7.69 µM (top of the series)) was -1.58%; in [5] (at 17.2 µM (top of the series)) it was -5.25%.
